The full data set covers some 7,900 targets. This sample favours those with a hit. About 0.6% of all pairs of compound and target were hits. Values without a mark were called inactive.
What was measured:
Assay in all cases: log2 fold change, soluble protein after heating vs DMSO (PISA); higher = thermal stabilisation; K562 cells, 10 uM, 30 min; active = over 0.2 and 3.5 SD of the protein, either way, in both replicates (recomputed)
erlotinib = compound: C#Cc1cccc(Nc2ncnc3cc(OCCOC)c(OCCOC)cc23)c1 [erlotinib]
Method in brief: (§1)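 Thermal stability values are relative to control samples and come from duplicates. They are expressed as log2 fold changes. For measurement, K562 cells (2×10^6 cells/mL) received 10 μM compound for 30 min, and aliquots were heated for 3 min over 48°C-58°C, pooled, and extracted at 4°C in PBS with 0.5% NP-40. Soluble protein, the supernatant after 21,000xg for 90 min, was quantified by TMTpro 16plex LC-MS/MS with equalised channel sums.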

[1] = compound: C/C(=N\NC(=O)C1=CC(=CC=C1)S(=O)(=O)N2CCOCC2)/C3=C(C=CC(=C3)Cl)O
Method in brief: as §1

[2] = compound: C1=CC(=C(C=C1Cl)C2=NC3=NC=CN=C3C(=N2)NC4=CC=NC=C4)F
Method in brief: as §1

[3] = compound: C1=CC(=CC=C1C2=NC3=C(N2)C=C(C=C3)C(=O)N)OC4=CC=C(C=C4)Cl
Method in brief: as §1

[4] = compound: C1=CC2=C(C=CC(=C2)/C=C\3/C(=O)NC(=NCC4=CC=CS4)S3)N=C1
Method in brief: as §1

[5] = compound: C1=CC2=NC=CN=C2C=C1/C=C/3\C(=O)NC(=O)S3
Method in brief: as §1

[6] = compound: C1=CC=C(C=C1)C2=NC(=C(N2)C3=CC=NC=C3)C4=CC(=C(C=C4)Cl)O
Method in brief: as §1

[7] = compound: C1=CC=C2C(=C1)C3=NNC4=CC=CC(=C43)C2=O
Method in brief: as §1

[8] = compound: C1CCN(C1)C(=O)NC2=CC=CC(=C2)NC3=NC=C(C(=N3)NCCC4=CN=CN4)Br
Method in brief: as §1

[9] = compound: C1CN(CCC1(CC2=CC=C(C=C2)Cl)N)C3=NC=NC4=C3C=CN4
Method in brief: as §1

IRAK-1-4 Inhibitor I = compound: C1COCCN1CCN2C3=CC=CC=C3N=C2NC(=O)C4=CC(=CC=C4)[N+](=O)[O-] [IRAK-1-4 Inhibitor I]
Method in brief: as §1

ibrutinib = compound: C=CC(=O)N1CCC[C@@H](n2nc(-c3ccc(Oc4ccccc4)cc3)c3c(N)ncnc32)C1 [ibrutinib]
Method in brief: as §1

[10] = compound: CC(=O)c1cnc2ccc(-c3cc(Cl)c(O)c(Cl)c3)nc2c1N[C@H]1CC[C@H](CN(C)C)CC1
Method in brief: as §1

ralimetinib = compound: CC(C)(C)Cn1c(N)nc2ccc(-c3[nH]c(C(C)(C)C)nc3-c3ccc(F)cc3)nc21 [ralimetinib]
Method in brief: as §1

[11] = compound: CC(C)(O)CC(=O)NCCn1ccc2ncnc(Nc3ccc(Oc4cccc(C(F)(F)F)c4)c(Cl)c3)c21
Method in brief: as §1

[12] = compound: CC(C)C1=C2N=C(C=C(N2N=C1)NCC3=CC=CC=C3)NCCCCCCN
Method in brief: as §1

[13] = compound: CC(C)C[C@@H](C=O)NC(=O)[C@H](CC(C)C)NC(=O)[C@H](CC(C)C)NC(=O)OCc1ccccc1
Method in brief: as §1

pinometostat = compound: CC(C)N(C[C@H]1O[C@@H](n2cnc3c(N)ncnc32)[C@H](O)[C@@H]1O)[C@H]1C[C@@H](CCc2nc3cc(C(C)(C)C)ccc3[nH]2)C1 [pinometostat]
Method in brief: as §1

[14] = compound: CC1=C(C(CC(=O)N1)C2=CC=C(C=C2)C(F)(F)F)C(=O)NC3=C(C=C4C(=C3)C=NN4)F
Method in brief: as §1

[15] = compound: CC1=C(C2=C(C=C1)C(=O)C3=CC=CC=C3N2CCCN)C
Method in brief: as §1

Sequence of UniProt Q15365 (Q15365 whole entry, looked up): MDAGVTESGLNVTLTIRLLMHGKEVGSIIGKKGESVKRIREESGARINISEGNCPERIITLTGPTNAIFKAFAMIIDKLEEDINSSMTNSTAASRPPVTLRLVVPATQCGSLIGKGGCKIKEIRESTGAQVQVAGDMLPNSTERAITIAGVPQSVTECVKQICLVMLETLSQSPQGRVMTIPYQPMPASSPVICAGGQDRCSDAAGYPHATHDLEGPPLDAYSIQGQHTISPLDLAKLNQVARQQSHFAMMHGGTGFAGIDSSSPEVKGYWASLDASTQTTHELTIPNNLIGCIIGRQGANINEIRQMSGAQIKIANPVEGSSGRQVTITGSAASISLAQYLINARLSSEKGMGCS
Sequence of UniProt Q8NBL1 (Q8NBL1 whole entry, looked up): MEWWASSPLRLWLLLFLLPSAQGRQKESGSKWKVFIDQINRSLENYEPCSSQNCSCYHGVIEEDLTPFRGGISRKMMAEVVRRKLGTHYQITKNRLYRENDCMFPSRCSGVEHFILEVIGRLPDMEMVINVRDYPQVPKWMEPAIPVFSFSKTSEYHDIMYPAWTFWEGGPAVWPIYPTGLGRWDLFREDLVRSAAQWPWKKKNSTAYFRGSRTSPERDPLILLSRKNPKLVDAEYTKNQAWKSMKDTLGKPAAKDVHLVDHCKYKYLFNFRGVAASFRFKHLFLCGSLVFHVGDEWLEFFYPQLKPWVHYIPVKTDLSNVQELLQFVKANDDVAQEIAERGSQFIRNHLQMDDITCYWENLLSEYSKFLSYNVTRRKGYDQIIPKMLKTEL
Sequence of UniProt P09884 (P09884 whole entry, looked up): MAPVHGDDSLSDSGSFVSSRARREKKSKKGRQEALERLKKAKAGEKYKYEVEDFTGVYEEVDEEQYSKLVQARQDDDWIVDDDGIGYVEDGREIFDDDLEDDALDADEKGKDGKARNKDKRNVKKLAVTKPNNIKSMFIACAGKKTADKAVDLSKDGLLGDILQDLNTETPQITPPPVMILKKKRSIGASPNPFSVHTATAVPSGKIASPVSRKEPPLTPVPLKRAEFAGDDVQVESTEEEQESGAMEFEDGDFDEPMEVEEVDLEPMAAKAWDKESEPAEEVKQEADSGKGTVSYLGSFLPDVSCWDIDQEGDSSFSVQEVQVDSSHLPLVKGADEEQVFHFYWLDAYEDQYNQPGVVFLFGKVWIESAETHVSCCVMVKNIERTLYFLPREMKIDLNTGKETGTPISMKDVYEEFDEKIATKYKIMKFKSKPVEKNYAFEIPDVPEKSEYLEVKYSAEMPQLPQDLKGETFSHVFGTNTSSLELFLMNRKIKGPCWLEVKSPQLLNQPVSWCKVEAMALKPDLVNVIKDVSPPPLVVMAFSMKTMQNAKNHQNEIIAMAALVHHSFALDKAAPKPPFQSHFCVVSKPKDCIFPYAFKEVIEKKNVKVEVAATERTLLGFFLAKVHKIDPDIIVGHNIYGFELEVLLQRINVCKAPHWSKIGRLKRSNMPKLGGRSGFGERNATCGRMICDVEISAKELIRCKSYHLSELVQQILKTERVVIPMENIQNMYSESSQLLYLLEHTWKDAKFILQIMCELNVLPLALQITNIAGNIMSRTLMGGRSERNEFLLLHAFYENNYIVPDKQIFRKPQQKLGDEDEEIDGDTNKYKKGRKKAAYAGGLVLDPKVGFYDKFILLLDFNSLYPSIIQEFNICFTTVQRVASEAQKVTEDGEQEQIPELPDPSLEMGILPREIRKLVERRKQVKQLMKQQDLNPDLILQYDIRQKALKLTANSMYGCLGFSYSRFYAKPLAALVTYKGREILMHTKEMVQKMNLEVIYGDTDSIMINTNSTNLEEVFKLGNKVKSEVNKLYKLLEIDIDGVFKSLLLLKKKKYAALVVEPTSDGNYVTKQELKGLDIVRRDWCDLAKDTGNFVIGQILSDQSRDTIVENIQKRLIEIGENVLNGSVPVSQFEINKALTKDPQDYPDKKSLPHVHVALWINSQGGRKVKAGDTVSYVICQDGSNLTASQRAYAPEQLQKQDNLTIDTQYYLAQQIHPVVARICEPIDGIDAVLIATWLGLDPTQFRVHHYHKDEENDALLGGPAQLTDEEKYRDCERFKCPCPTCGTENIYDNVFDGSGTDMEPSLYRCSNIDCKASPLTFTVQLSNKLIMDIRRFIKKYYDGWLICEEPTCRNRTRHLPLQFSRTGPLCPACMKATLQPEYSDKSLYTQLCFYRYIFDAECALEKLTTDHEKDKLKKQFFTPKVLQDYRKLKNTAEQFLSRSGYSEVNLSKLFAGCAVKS
Sequence of UniProt O95394 (O95394 whole entry, looked up): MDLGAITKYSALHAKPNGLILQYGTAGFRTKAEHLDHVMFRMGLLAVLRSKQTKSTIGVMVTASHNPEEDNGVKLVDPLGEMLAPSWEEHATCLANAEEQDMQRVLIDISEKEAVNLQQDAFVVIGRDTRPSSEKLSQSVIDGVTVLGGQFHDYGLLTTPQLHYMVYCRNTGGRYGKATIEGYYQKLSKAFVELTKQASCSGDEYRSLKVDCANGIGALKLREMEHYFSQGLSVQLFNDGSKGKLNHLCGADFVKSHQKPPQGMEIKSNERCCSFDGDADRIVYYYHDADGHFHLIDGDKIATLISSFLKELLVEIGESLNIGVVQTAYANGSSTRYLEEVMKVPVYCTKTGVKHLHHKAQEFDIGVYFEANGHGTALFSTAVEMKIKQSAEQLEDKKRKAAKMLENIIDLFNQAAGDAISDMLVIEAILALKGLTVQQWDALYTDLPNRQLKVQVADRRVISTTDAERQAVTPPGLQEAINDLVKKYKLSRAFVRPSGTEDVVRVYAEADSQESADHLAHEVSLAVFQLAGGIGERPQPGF
Sequence of UniProt O00625 (O00625 whole entry, looked up): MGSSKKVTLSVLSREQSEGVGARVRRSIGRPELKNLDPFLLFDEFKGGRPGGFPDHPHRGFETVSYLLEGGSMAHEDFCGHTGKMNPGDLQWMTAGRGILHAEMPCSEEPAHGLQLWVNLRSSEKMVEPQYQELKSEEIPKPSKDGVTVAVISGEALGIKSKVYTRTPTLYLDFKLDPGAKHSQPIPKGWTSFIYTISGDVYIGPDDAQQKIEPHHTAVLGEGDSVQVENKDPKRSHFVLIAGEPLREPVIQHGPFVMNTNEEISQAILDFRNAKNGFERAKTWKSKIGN
Sequence of UniProt Q8WWY3 (Q8WWY3 whole entry, looked up): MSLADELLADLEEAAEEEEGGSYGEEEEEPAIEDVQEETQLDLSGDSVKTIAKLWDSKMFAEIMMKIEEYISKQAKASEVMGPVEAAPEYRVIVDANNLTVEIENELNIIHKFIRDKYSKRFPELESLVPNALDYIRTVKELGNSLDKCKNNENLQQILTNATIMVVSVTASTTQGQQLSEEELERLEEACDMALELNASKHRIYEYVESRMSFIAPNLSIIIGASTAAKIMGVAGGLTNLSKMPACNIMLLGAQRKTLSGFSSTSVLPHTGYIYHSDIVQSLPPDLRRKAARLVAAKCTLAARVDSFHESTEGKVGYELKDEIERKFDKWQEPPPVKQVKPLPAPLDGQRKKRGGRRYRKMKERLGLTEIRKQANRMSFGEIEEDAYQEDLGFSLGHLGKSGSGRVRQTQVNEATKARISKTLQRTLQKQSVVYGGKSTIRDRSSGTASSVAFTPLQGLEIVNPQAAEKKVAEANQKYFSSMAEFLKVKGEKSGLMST
Sequence of UniProt P42338 (P42338 whole entry, looked up): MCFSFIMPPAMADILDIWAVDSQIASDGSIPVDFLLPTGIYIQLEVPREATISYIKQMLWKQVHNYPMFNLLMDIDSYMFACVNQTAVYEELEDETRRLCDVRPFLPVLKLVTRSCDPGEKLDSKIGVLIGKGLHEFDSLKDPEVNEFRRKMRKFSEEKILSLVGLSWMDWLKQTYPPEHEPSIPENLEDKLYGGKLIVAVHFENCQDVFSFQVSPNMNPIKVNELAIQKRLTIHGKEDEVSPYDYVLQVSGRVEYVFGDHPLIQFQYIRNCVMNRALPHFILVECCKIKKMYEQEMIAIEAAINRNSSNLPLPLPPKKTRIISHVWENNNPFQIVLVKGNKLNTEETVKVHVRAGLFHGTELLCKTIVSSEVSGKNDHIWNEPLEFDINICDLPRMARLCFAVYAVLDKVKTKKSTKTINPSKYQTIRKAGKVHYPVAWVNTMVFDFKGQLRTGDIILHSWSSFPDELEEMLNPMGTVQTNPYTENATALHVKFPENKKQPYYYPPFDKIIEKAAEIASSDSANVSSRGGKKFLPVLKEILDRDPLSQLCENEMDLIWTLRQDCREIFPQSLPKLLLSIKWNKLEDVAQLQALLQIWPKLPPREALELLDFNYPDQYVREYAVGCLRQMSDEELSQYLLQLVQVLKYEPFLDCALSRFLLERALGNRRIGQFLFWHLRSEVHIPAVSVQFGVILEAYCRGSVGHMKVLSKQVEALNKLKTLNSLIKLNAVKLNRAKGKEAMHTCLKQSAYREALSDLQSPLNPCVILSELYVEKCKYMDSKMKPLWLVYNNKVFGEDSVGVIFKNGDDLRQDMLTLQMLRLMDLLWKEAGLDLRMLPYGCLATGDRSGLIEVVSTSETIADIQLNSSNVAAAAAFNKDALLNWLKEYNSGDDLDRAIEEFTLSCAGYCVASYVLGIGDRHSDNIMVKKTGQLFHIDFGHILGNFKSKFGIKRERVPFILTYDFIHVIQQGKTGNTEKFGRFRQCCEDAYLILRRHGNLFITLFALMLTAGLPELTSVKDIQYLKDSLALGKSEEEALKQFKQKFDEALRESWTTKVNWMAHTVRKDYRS

| Target | log2 fold change (erlotinib) | log2 fold change [1] | log2 fold change [2] | log2 fold change [3] | log2 fold change [4] | log2 fold change [5] | log2 fold change [6] | log2 fold change [7] | log2 fold change [8] | log2 fold change [9] | log2 fold change (IRAK-1-4 Inhibitor I) | log2 fold change (ibrutinib) | log2 fold change [10] | log2 fold change (ralimetinib) | log2 fold change [11] | log2 fold change [12] | log2 fold change [13] | log2 fold change (pinometostat) | log2 fold change [14] | log2 fold change [15] |
| --- | --- | --- | --- | --- | --- | --- | --- | --- | --- | --- | --- | --- | --- | --- | --- | --- | --- | --- | --- | --- |
| POLA1 (UniProt P09884) | 0.03 | 0.038 | 0.042 | -0.023 | -0.032 | 0 | -0.013 | 0.021 | 0.006 | -0.022 | -0.034 | -0.06 | -0.02 | -0.018 | -0.066 | -0.151 | 0.005 | -0.027 | -0.044 | -0.066 |
| POGLUT1 (UniProt Q8NBL1) | 0.006 | -0.046 | -0.041 | -0.004 | 0.055 | 0.026 | 0.167 | -0.013 | -0.007 | -0.041 | -0.032 | -0.03 | -0.047 | 0.162 | 0.058 | 0.055 | -0.106 | 0.026 | 0.009 | 0.016 |
| PRPF31 (UniProt Q8WWY3) | 0.105 | 0.194 | 0.05 | 0 | 0.217 | 0 | 0.027 | 0.076 | -0.067 | 0.129 | -0.066 | -0.028 | -0.3 | 0.069 | -0.144 | -0.387 | 0.004 | 0 | -0.016 | -0.271 |
| PIK3CB (UniProt P42338) | 0.07 | 0.018 | 0.002 | -0.022 | 0.081 | 0.09 | 0.032 | 0.014 | -0.016 | 0.004 | -0.051 | -0.049 | 0.082 | 0.013 | -0.082 | -0.082 | 0.02 | -0.069 | -0.026 | 0.041 |
| PGM3 isoform 4 (UniProt O95394) | 0.001 | 0.094 | 0.045 | 0.103 | 0.092 | 0.001 | 0.042 | 0.064 | -0.005 | -0.053 | -0.007 | -0.016 | -0.091 | 0.016 | -0.08 | -0.097 | -0.002 | 0.012 | -0.021 | 0.02 |
| PIR (UniProt O00625) | -0.027 | -0.058 | 0.025 | 0.464 (active) | 0.111 | 0.031 | -0.027 | 0.225 (active) | -0.053 | -0.002 | -0.016 | 0.019 | 0.016 | -0.056 | 0.073 | 0.011 | -0.042 | -0.01 | 0.015 | 0.037 |
| PCBP1 (UniProt Q15365) | -0.009 | 0.092 | 0.062 | -0.031 | 0.011 | -0.002 | 0.057 | 0.031 | -0.034 | 0.002 | 0 | -0.017 | -0.005 | 0.058 | -0.058 | -0.118 | -0.006 | -0.003 | 0.023 | 0.039 |
| PPP1R12A (UniProt O14974) | 0.004 | 0.044 | 0.023 | 0.023 | -0.188 | 0 | 0.035 | -0.067 | -0.074 | -0.485 (active) | -0.013 | -0.022 | -0.666 (active) | 0 | 0 | -0.119 | -0.014 | -0.003 | -0.514 (active) | -0.01 |

Source: the supplement of paper PMC10849652
